A short description of assay [1]: Inducers of the Endoplasmic Reticulum Stress Response (ERSR) in human glioma: Validation (AID 504836). Note: 0% is about no effect. The method in brief:
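ERSR induction read as luciferase luminescence (Bright-Glo, 10 min at room temperature) in stably transfected human U87-MG glioma cells exposed to compounds for 16 h, using GRP78 as sensor.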

The nature of assay [2]: qHTS for Inhibitors of the Functional Ribonucleoprotein Complex (vRNP) of Lassa (LASV) Arenavirus: LASV Primary Screen - GLuc reporter signal (AID 1347082; calls by dose curve; tested in HEK293 reporter line; note: series mostly up to about 57 µM; % is set by controls: 0 for no effect and ±100 for the full control effect; nearly all actives have a fitted effect of over 60% in size).
Assay [3] is described as follows: qHTS for Inhibitors of the Functional Ribonucleoprotein Complex (vRNP) of Lassa (LASV) Arenavirus: Viability assay - alamar blue signal for LASV Primary Screen (AID 1347083; calls by dose curve; tested in HEK293 reporter line; note: series mostly up to about 57 µM; % is set by controls: 0 for no effect and ±100 for the full control effect; nearly all actives have a fitted effect of over 80% in size). (In general: qHTS replaces the single test concentration by a dilution series.)
Assay [4] is described as follows: qHTS for Inhibitors of the Functional Ribonucleoprotein Complex (vRNP) of Lymphocytic Choriomeningitis Arenaviruses (LCMV): Viability assay - alamar blue signal for LCMV Primary Screen (AID 1347085; calls by dose curve; tested in HEK293 reporter line; note: series mostly up to about 57 µM; % is set by controls: 0 for no effect and ±100 for the full control effect; nearly all actives have a fitted effect of over 80% in size).
Assay [5] has as its target Nucleoprotein (Lymphocytic choriomeningitis virus (strain Armstrong)) (UniProt P09992). Description: qHTS for Inhibitors of the Functional Ribonucleoprotein Complex (vRNP) of Lymphocytic Choriomeningitis Arenaviruses (LCMV): LCMV Primary Screen - GLuc reporter signal (AID 1347086; calls by dose curve; note: series mostly up to about 57 µM; % is set by controls: 0 for no effect and ±100 for the full control effect; nearly all actives have a fitted effect of over 70% in size).
For assay [6], the target named is Alpha-galactosidase (Coffea arabica) (UniProt Q42656). Description: Counterscreen for Glucocerebrosidase Inhibitors: qHTS Assay for Coffee Bean alpha-Galactosidase at pH 5.9 (AID 998).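 Note: plate controls were uninhibited enzyme for no effect and no-enzyme basal signal for full effect.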 The method in brief: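 Compounds were titrated from 0.7 nM to 77 uM against green coffee bean alpha-galactosidase (2 nM) using 80 uM fluorogenic 4-methylumbelliferyl substrate. After 20 min at room temperature, reactions were stopped at pH 10 and read by fluorescence.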
Sequence of Alpha-galactosidase (Coffea arabica) (Q42656 whole entry, looked up): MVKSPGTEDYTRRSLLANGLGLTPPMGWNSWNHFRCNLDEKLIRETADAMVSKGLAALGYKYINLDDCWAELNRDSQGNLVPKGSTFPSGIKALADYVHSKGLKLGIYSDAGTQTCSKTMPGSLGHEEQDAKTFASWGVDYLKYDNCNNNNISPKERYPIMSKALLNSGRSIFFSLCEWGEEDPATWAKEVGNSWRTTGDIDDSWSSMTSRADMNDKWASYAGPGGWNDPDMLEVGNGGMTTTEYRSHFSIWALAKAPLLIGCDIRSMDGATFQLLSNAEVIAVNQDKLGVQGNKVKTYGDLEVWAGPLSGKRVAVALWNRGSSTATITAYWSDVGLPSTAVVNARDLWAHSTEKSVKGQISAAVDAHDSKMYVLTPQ

In assay [7] the target is Estrogen receptor (Homo sapiens) (UniProt P03372). The assay can be described thus: qHTS assay for small molecule antagonists of estrogen receptor alpha signaling (AID 588513; active = well fitted curve in the direction sought with a large enough effect in the signal ratio, with a control signal flat, not every such curve was filed as active; the % refers to the signal ratio; note: % is set by controls: 0 for no effect and ±100 for the full control effect). The method in brief: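 Cells were plated at 5000/well and incubated 4 h at 37 C. Compounds were added as 1:2 dilution series, duplicates. 17-beta-estradiol (0.5nM final) was added for 18 h before CCF4 detection.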
Sequence of Estrogen receptor (Homo sapiens) (P03372 whole entry, looked up): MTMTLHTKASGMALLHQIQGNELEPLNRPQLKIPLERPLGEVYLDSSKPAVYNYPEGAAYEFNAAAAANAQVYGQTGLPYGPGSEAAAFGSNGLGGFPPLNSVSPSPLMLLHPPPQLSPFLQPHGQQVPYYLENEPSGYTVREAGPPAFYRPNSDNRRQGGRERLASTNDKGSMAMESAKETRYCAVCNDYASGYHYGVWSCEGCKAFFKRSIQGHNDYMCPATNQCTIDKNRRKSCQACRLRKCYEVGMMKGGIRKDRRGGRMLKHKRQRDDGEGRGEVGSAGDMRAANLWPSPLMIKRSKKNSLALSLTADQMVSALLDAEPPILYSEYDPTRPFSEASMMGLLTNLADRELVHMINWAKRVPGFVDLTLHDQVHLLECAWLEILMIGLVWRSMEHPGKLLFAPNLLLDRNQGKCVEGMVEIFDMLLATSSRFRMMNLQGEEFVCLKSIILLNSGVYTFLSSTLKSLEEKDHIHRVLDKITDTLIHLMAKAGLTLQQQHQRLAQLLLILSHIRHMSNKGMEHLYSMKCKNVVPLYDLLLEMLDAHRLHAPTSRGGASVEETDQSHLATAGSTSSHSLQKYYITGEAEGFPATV

Assay [8] has as its target Glucocorticoid receptor (Homo sapiens) (UniProt P04150). The assay can be described thus: qHTS assay for small molecule agonists of glucocorticoid receptor signaling (AID 588532; active = well fitted curve in the direction sought with a large enough effect in the signal ratio, with a control signal flat; the % refers to the signal ratio;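 note: 100% = dexamethasone at 0.1 µM and 0% = DMSO only wells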). As to conditions: HeLa MMTV-bla, beta-lactamase ratio, agonist, 18 h; stronger effect = higher value; percent of dexamethasone control, DMSO zero. The method in brief: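 Quantitative HTS using CellSensor MMTV-bla HeLa cells in charcoal/dextran-treated serum; compounds tested up to 92 uM. After 18 h at 37 C, CCF4 dye reported reporter induction.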

For assay [9] the target is unchanged. The assay can be described thus: qHTS assay for small molecule antagonists of glucocorticoid receptor signaling (AID 588533; active = well fitted inhibition curve with a large enough effect in the signal ratio, with a control signal flat, not every such curve was filed as active; the % refers to the signal ratio;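 note: cells stimulated with 2 nM dexamethasone as agonist; % is set by controls: 0 for no effect and ±100 for the full control effect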). The method in brief:
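Antagonist-mode qHTS: compound titrations added to GRE-bla HeLa cells, then dexamethasone 2 nM final; 18 h, 37 C. CCF4 FRET fluorescence normalized to dexamethasone and DMSO; IC50 from Hill fit.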

The nature of assay [10]: qHTS assay for small molecule antagonists of peroxisome proliferator-activated receptor delta signaling (AID 588535; active = well fitted inhibition curve with a large enough effect in the signal ratio, with a control signal flat, not every such curve was filed as active; the % refers to the signal ratio;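 for max response: cells co-treated with a PPAR-delta agonist as stimulator during compound exposure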). As to conditions: HEK293T PPARd-UAS-bla, beta-lactamase FRET ratio, 18 h; 460 nm channel. Summed up: (§1)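 Cell-based beta-lactamase assay in antagonist mode: 4000 HEK293T PPAR-delta-UAS-bla cells per well, 5 hr preincubation then 18 hr compound incubation at 37 C. IC50 obtained by Hill equation fitting.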

For assay [11], the target named is Peroxisome proliferator-activated receptor delta (Homo sapiens) (UniProt Q03181). The assay is described as above. The method in brief:
as §1

Assay [12] deals with Peroxisome proliferator-activated receptor gamma (Homo sapiens) (UniProt P37231). The assay can be described thus: qHTS assay for small molecule agonists of peroxisome proliferator-activated receptor gamma signaling (AID 588536; active = well fitted curve in the direction sought with a large enough effect in the signal ratio, with a control signal flat, not every such curve was filed as active; the % refers to the signal ratio;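 note: 0% = DMSO basal wells and 100% = rosiglitazone at 2 µM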). Summed up: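 PPAR-gamma-UAS-bla HEK293 cells in medium with 1% charcoal/dextran-treated FBS were exposed to compounds for 16 h at 37 C. Beta-lactamase activity was read with CCF4 substrate (405 nm excitation, 460/530 nm emission).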
Sequence of Peroxisome proliferator-activated receptor gamma (Homo sapiens) (P37231 whole entry, looked up): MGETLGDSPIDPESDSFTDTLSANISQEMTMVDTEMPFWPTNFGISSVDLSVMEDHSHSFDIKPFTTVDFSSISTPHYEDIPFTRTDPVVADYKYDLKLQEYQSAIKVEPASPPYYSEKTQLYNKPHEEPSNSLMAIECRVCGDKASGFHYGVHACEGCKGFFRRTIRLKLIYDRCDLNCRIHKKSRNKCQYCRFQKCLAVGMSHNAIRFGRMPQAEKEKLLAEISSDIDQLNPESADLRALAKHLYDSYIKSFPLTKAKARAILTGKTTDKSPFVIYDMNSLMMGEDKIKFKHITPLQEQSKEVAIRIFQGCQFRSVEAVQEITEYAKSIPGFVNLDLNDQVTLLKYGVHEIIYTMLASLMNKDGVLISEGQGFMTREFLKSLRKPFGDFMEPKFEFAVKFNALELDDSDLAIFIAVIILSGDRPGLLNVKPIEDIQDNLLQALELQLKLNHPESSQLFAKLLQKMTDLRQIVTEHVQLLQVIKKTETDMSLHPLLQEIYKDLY

The target is the same in assay [13]. Description: qHTS assay for small molecule antagonists of peroxisome proliferator-activated receptor gamma signaling (AID 588537; active = well fitted inhibition curve with a large enough effect in the signal ratio, with a control signal flat, not every such curve was filed as active; the % refers to the signal ratio;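 note: reporter cells co-stimulated with 50 nM rosiglitazone agonist during compound treatment; % of control where 0% means no effect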). The method in brief:
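Inhibitors of agonist-stimulated UAS-bla reporter activity were sought in HEK293 cells; rosiglitazone (50 nM) defined full signal and DMSO baseline. Curves fitted to Hill model gave IC50 and efficacy.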

Assay [14] is described as follows: qHTS assay for small molecule agonists of retinoid X receptor alpha signaling (AID 588544; calls by dose curve;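 for activation: 0% = DMSO basal wells and 100% = reference agonist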). To be noted: HEK293T RXRa-UAS-bla, beta-lactamase reporter, 18 h; 530 nm emission.
For assay [15], the target named is Retinoic acid receptor RXR-alpha (Homo sapiens) (UniProt P19793). Described as above.
Sequence of Retinoic acid receptor RXR-alpha (Homo sapiens) (P19793 whole entry, looked up): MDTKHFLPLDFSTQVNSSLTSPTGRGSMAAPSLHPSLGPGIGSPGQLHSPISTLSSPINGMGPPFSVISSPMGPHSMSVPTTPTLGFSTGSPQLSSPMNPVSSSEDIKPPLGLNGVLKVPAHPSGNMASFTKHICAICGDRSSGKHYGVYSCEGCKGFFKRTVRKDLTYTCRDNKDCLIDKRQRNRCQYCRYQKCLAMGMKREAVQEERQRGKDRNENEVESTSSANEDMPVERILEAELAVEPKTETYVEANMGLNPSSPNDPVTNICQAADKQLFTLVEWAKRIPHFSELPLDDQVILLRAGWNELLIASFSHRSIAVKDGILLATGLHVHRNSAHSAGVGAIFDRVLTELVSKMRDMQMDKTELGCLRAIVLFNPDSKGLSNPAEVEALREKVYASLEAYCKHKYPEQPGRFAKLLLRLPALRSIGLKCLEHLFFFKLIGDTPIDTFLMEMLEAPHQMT
Assay [16] addresses Thyroid hormone receptor beta (Homo sapiens) (UniProt P10828). Description: qHTS assay for small molecule agonists of thyroid hormone receptor beta signaling (AID 588545; calls by dose curve). Summed up:
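Agonist activity was read as beta-lactamase CCF4 fluorescence (405 ex, 460/530 em), scaled between DMSO (0%) and 10 nM T3 (100%), then Hill-fitted for EC50 and efficacy. HEK 293 TR-UAS-bla cells in 2% charcoal/dextran FBS medium were exposed 18 h at 37 C.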

Assay [17] is described as follows: qHTS assay for small molecule antagonists of retinoid X receptor alpha signaling (AID 588546; active = well fitted inhibition curve with a large enough effect in the signal ratio, with a control signal flat, not every such curve was filed as active; the % refers to the signal ratio;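 note: cells stimulated with 9-cis-retinoic acid as agonist; % is set by controls: 0 for no effect and ±100 for the full control effect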). As to conditions: HEK293T RXRa-UAS-bla, beta-lactamase ratio, antagonist mode; measured here: W530 green channel, cytotoxicity proxy. Summed up:
(§2)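 Beta-lactamase reporter inhibition, read as CCF4 fluorescence ratio (ex 405, em 460/530 nm) after 2 h at RT. HEK293T UAS-bla cells, 2500/well, were stimulated with 9-cis-RA at 500 or 100 nM final alongside test compound for 18 h at 37 C.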

Assay [18] addresses Retinoic acid receptor RXR-alpha (Homo sapiens) (UniProt P19793). Described as above. As to conditions: HEK293T RXRa-UAS-bla, beta-lactamase ratio, antagonist mode. The method in brief:
as §2

The target of assay [19] is Thyroid hormone receptor beta (Homo sapiens) (UniProt P10828). The assay can be described thus: qHTS assay for small molecule antagonists of thyroid hormone receptor beta signaling (AID 588547; active = well fitted inhibition curve with a large enough effect in the signal ratio, with a control signal flat, not every such curve was filed as active; the % refers to the signal ratio;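 note: cells stimulated with 0.4 nM T3 agonist during compound exposure; series mostly up to about 77 µM; % is set by controls: 0 for no effect and ±100 for the full control effect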). To be noted: TR-UAS-bla HEK293, beta-lactamase ratio, antagonist mode, 18 h. The method in brief: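 Inhibition of T3-driven (0.4nM final) beta-lactamase reporter activity was measured over 0.59 nM to 92 uM compound after 18 h at 37 C. The cells were GripTite HEK293 TR-UAS-bla in charcoal/dextran-stripped serum, with CCF4 ratio read-out and IC50 from Hill fits.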
Sequence of Thyroid hormone receptor beta (Homo sapiens) (P10828 whole entry, looked up): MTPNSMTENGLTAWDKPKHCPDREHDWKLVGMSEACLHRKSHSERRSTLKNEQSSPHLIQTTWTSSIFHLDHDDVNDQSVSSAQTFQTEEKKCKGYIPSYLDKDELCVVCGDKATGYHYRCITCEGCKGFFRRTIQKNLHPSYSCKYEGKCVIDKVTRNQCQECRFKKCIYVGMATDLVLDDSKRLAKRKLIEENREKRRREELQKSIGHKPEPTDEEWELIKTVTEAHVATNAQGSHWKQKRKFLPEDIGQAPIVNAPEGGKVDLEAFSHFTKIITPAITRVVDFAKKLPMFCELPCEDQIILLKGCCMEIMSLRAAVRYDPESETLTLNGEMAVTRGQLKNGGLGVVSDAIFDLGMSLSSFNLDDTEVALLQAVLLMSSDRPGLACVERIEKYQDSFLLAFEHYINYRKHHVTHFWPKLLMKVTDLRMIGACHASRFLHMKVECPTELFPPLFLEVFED

The nature of assay [20]: qHTS assay for small molecule agonists of the antioxidant response element (ARE) signaling pathway (AID 651741; active = well fitted activation curve with a large enough effect in the signal ratio; the % refers to the signal ratio; note: % of control where 0% means no effect). The method in brief:
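Seeding 2,000 ARE-bla HepG2 cells per well preceded a 5 h incubation at 37 C/5% CO2 and a 16 h compound exposure at 37 C. Beta-lactamase reporter activity was then quantified by fluorescence after 2 h with LiveBLAzer B/G FRET substrate.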

Assay [21] in a line: qHTS assay for small molecule activators of the p53 signaling pathway (AID 651743; active = well fitted activation curve with a large enough effect in the signal ratio, not every such curve was filed as active; the % refers to the signal ratio; note: series mostly up to about 92 µM; % of control where 0% means no effect). As to conditions: HCT-116 p53RE-bla, beta-lactamase FRET ratio, 16 h; activation: stronger effect = higher value. Summed up:
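Screen for p53 pathway agonists uses stably transfected p53RE-bla HCT-116 cells, 4,000 per well, treated 16 h at 37 C with compounds in DMSO.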

Assay [22] can be described thus: qHTS assay for environmental chemicals that activate the Aryl hydrocarbon Receptor (AhR) signaling pathway (AID 651777). Note: % of control where 0% means no effect; nearly all actives have a fitted effect of over 15% in size. To be noted: 1A2-DRE human hepatoma cells, luciferase, 24 h; activation: stronger effect = higher value. The method in brief: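 AhR activation is scored as a rise in luciferase from a stable DRE–CYP1A2 promoter construct in human hepatoma cells. Treatment lasts 24 hr at 37 C; detection uses One-Glo after 30 min at room temperature.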

Assay [23] concerns the target Peroxisome proliferator-activated receptor alpha (Homo sapiens) (UniProt Q07869). Description: qHTS assay for small molecule agonists of the peroxisome proliferator-activated receptor alpha (PPARalpha) signaling pathway (AID 651778). Note: % of control where 0% means no effect. To be noted: PathHunter PPARalpha complementation, chemiluminescence, 6 h; stronger effect = higher value. Summed up:
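Chemiluminescence from complemented enzyme reported PPARalpha activation in cells after 6 hr of compound treatment at 37 C. The detection reagent was incubated for 60 min at room temperature, and compounds were scored as agonists.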

The nature of assay [24]: qHTS assay for small molecule agonists of the antioxidant response element (ARE) signaling pathway measured by Nrf2-dependant transcriptional activity (AID 720636; active = well fitted curve in the direction sought with a large enough effect in the repeat runs; an effect the other way counts as inactive or inconclusive;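 note: HepG2 cells with an ARE-driven luciferase reporter; % of control where 0% means no effect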). Summed up:
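First, ARE-luc HepG2 cells attached for 6 hr at 37 C in 1% dialyzed FBS medium. Next, compound or DMSO was added and incubated 16 hr. Finally, ONE-Glo reagent was added and luminescence measured after 30 min.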

Assay [25] in a line: qHTS assay for small molecule agonists of the antioxidant response element (ARE) signaling pathway measured by Nrf2-dependant transcriptional activity - cell viability counter screen (AID 720653; active = well fitted curve in the direction sought with a large enough effect in the repeat runs; an effect the other way counts as inactive or inconclusive; note: % is set by controls: 0 for no effect and ±100 for the full control effect). As to conditions: ARE-bla HepG2 viability, CellTiter-Glo ATP luminescence, 16 h; max response: stronger effect = lower value. The method in brief: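 Cytotoxicity counter screen: intracellular ATP quantified by CellTiter-Glo luminescence in the same ARE-bla HepG2 plates, after 16 h compound exposure and a 2 h beta-lactamase substrate step.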

The nature of assay [26]: qHTS assay for cell viability of HEK293 cells (AID 743288). Note: % is set by controls: 0 for no effect and ±100 for the full control effect; nearly all actives have a fitted effect of over 50% in size. As to conditions: ATP luminescence (CellTiter-Glo), 18 h; max response: stronger effect = lower value. Summed up:
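The Tox21 protocol used parental HEK293 cells treated for 18 h at 37 C with compounds delivered by pintool; ATP-coupled luminescence after 30 min at room temperature gave viability.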

A short description of assay [27]: qHTS assay for cell viability of the p53RE-bla HCT-116 cell line (AID 743292). Note: % is set by controls: 0 for no effect and ±100 for the full control effect; nearly all actives have a fitted effect of over 55% in size. The method in brief: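 Quantitative high-throughput format: compounds in DMSO were pinned onto p53RE-bla HCT-116 cells (4,000/well) and incubated 16 h at 37 C. Total intracellular ATP, read by CellTiter-Glo luminescence, reflects viable cell number.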
The target of assay [28] is Nuclear receptor subfamily 1 group I member 2 (Rattus norvegicus) (UniProt Q9R1A7). Description: qHTS assay for small molecule activators of the rat pregnane X receptor (rPXR) signaling pathway (AID 651751; call rule not given here; note: 0% is about no effect). As to conditions: rPXR reporter cells, luciferase (One-Glo), 24 h.
Sequence of Nuclear receptor subfamily 1 group I member 2 (Rattus norvegicus) (Q9R1A7 whole entry, looked up): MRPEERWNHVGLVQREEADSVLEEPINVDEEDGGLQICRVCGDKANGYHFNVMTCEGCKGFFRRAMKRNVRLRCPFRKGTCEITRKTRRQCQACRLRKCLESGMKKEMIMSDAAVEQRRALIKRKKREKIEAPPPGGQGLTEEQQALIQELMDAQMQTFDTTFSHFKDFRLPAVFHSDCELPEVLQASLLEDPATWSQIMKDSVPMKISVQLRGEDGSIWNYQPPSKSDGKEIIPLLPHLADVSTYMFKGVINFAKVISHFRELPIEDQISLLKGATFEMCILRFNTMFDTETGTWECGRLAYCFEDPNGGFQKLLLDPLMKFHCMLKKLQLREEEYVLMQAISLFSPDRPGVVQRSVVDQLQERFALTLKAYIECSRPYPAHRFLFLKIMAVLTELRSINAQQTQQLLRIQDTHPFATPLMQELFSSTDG
Assay [29] is described as follows: qHTS assay for small molecule activators of the human pregnane X receptor (PXR) signaling pathway (AID 720659; call rule not given here; note: 0% is about no effect).

Structures are written as SMILES. Records with an inconclusive call do not appear. Calls of active or inactive are those of the source. Unless noted, calls come from the whole dose curve; as a rule, active = well fitted curve in the direction sought with a large enough effect; inconclusive = small, poorly fitted or top-dose-only effect, or another doubt; inactive = no such curve, though single readings can be large; an effect the other way counts as inactive or inconclusive.

Sequence of Nucleoprotein (Lymphocytic choriomeningitis virus (strain Armstrong)) (P09992 whole entry, looked up): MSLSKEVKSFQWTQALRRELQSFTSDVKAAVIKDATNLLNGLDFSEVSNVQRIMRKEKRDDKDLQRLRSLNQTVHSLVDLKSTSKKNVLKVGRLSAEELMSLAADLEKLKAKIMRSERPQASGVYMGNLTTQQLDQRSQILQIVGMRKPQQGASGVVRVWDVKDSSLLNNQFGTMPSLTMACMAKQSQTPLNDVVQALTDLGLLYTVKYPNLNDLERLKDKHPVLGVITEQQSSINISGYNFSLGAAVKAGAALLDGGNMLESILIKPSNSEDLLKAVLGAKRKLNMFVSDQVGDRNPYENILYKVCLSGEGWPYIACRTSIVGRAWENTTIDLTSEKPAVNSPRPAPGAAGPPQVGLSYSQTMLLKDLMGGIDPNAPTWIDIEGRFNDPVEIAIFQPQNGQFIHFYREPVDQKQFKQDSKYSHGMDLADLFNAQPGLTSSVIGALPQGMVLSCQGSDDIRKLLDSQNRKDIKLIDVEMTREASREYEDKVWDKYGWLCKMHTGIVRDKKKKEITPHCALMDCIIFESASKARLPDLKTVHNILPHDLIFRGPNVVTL
Sequence of Glucocorticoid receptor (Homo sapiens) (P04150 whole entry, looked up): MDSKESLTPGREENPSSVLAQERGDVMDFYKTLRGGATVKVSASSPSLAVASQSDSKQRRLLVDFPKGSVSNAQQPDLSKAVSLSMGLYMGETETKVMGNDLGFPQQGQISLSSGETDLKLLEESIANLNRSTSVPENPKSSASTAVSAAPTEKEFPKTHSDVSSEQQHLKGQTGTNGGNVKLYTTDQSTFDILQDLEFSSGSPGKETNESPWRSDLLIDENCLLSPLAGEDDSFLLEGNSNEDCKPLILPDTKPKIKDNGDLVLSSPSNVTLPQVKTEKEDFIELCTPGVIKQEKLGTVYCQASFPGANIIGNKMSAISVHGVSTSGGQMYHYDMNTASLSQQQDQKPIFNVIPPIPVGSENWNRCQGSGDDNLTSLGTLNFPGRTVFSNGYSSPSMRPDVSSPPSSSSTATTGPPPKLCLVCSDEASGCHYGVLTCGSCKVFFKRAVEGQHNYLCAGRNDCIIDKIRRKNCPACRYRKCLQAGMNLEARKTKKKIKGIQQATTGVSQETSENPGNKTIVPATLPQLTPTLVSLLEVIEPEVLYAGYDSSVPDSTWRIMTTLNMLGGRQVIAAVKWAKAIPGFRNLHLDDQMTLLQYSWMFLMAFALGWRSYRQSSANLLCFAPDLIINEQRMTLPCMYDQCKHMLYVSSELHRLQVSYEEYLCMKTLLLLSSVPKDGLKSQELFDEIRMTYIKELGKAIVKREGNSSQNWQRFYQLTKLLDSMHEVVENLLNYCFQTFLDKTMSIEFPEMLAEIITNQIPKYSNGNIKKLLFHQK
Sequence of Peroxisome proliferator-activated receptor alpha (Homo sapiens) (Q07869 whole entry, looked up): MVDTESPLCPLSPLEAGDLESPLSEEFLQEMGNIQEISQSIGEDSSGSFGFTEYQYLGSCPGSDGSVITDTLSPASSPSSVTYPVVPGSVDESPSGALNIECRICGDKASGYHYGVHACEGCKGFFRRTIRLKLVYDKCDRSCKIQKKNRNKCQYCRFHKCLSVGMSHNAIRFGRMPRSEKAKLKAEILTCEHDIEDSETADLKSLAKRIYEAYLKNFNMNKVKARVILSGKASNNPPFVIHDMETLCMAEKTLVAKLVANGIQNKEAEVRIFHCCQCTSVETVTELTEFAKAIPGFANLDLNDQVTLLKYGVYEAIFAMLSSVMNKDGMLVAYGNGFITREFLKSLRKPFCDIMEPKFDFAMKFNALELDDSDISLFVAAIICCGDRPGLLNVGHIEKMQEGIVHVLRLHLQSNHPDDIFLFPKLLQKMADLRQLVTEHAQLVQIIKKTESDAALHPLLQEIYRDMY

`CC1CC2C3CCC4=CC(=O)C=C[C@]4(C)[C@@]3(F)[C@@H](O)C[C@]2(C)[C@@]1(O)C(=O)CO` (stereo partly drawn): the compound was classed as inactive in assay [1]. In addition, the Potency result in assay [2], in assay [3], in assay [4] and in [5] was “inactive” each time.

On to `Brc1ccc([C@H]2CN3CCSC3=N2)cc1`, for which the outcome in [6] and in assay [1] was inactive. In addition, the Potency result in assay [2], in assay [3], in assay [4] and in assay [5] was “inactive” in each case.

For `C[C@H]1O[C@H](OC2[C@@H](O)[C@@H](O)C(O)[C@H](O)[C@H]2O)[C@@H](N)C[C@@H]1N=C(N)C(=O)O` (stereo partly drawn), the Potency entry in assay [7], in assay [9], in assay [13], in assay [16], in assay [20] and in assay [24] was “inactive” in each case. The Potency result in [2], in assay [3], in assay [4] and in assay [5] was “inactive” in each case. Moreover, the activation in assay [8] is -3.89% (inactive); in [21], 0.472% (inactive); in assay [22] it was -0.0561% (inactive). For the same compound, the max response is -16.5% in assay [10]; -7.18% in assay [14]; -6.74% in assay [17]; -1.33% (inactive) in assay [18]; -0.85% (inactive) in [23]; 3.51% (inactive) in assay [25]. In addition, the figures for the max response in [26] and in assay [28] were 0.169% (inactive) and -0.488% (inactive), respectively. Also, the call in assay [11], in assay [12], in [15], in assay [27] and in assay [29] was inactive. Moreover, the activity change % (negative = inhibition) in assay [19] is 1.51% (inactive).
